# Screening data as filed in PubChem BioAssay.
# SKOV3 invasion – inhibitors of ovarian cancer cell adhesion and invasion in omental model | SKOV3ip1-GFP adhesion/invasion on 3D omental model, fluorescence | Potency, µM (doses to about 45.8 µM), without a hit: top-dose activity change, negative = inhibition, most hits filed as inhibitors | 0.1% of 46,000 active | AID 1963576;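 also: potency is read from the fitted curve at half-maximal effect; plate controls were DMSO wells for no effect and tomatine positive control wells for full effect; nearly all actives have a fitted effect of over 65% in size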
#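 A 3D layer of primary human omental fibroblasts, mesothelial cells, fibronectin and collagen I, grown 48 hr, received SKOV3ip1-GFP cells in serum-free medium plus compounds at 0.36-46 umol/L. After 2 hr RT and 16 hr 37 C, fixed adherent GFP cells were counted; normalized to DMSO and tomatine.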
# p53null 32C tox – selectivity test: cytotoxicity in p53 null cells, permissive temperature. H1299-neo p53 null cells, ATP luminescence, 24 h, 32C. Potency, µM (doses to about 46.1 µM), for inactives: at the highest dose activity change, negative = cytotoxicity, hits mostly cytotoxic. AID 903. 0.62% of 55,000 active;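 also: potency is read from the fitted curve at half-maximal effect; 0% = DMSO only and -100% = full killing by 100 µM tamoxifen; nearly all actives have a fitted effect of over 55% in size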
#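 H1299-neo (p53-null) cells, 600/well, were pre-incubated overnight at 37C, then exposed to compounds at up to 46 uM for 24 hr at 32C. Viability was measured as ATP content by luminescence, and AC50 values came from Hill fits.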
# p53null 39C tox – kills p53 null cells at the nonpermissive temperature. Potency, µM (titrated, usually from 46.1 µM), inactives show at the highest dose activity, negative = cell killing, actives largely listed as cytotoxic. H1299 p53-null (neo) cells, 39C, ATPlite viability, 24 h. 0.97% of 55,000 active;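 also: potency is read from the fitted curve at half-maximal effect; 0% = DMSO only and -100% = full killing by 100 µM tamoxifen; nearly all actives have a fitted effect of over 50% in size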
#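 Luminescent ATP signal reported cell survival after H1299 lines (neo, p53 null; or p53 A138V) received up to 46 uM compound and 24 hr incubation at 39C.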
# pS6 MEF inh – reduces mTORC1 signaling in Tsc2 and p53 null MEF cells; Tsc2-/- p53-/- MEF, phospho-rpS6 immunofluorescence/PI, 24 h; Potency, µM (series often up to 38.3 µM), for inactives: at the highest dose activity change, negative = inhibition, hits mostly inhibitors; 0.78% of 44,000 active; AID 493208;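 also: potency is read from the fitted curve at half-maximal effect; plate controls were DMSO for no effect and rapamycin for full effect; nearly all actives have a fitted effect of over 50% in size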
#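 Read-out: phospho-S6 Alexa-488 intensity over PI intensity per well, scored as % active cells using thresholds from rapamycin (7.5 nM) and DMSO controls. Tsc2-/-, p53-/- MEFs exposed to compound for 24 h; PI cell count recorded as viability.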
# PMP22 txn – PMP22 gene transcription modulation. S16 Pmp22-F2sN Schwann cells, FLuc/NLuc coincidence luminescence, 24 h. AID 1508649. Potency, µM (doses to about 57.5 µM), for inactives: at the highest dose activity change, negative = inhibition, usual class: inhibitors. 2% of 43,000 active; active = clear falling dose curves in both reporters; inconclusive = both reporters move, but less clearly or upward; inactive = either reporter flat; the % is the NLuc reporter signal; also: potency is read from the fitted curve at half-maximal effect; % is scaled to controls: 0 for no effect and ±100 for the full control effect
#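 Transcriptional readout in edited S16(c9) cells: two luciferases reported from the Pmp22 locus, measured in turn after 24 h compound incubation.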
# S16 F2sN tox – toxic to S16 Pmp22-F2sN Schwann cells; S16 Pmp22-F2sN Schwann cells viability, CellTiter-Glo, 24 h; 0.48% of 43,000 active; Potency, µM (titrated, usually from 57.5 µM), for the others: at the highest dose activity change, negative = cytotoxicity, actives largely listed as cytotoxic; AID 1508642; also: potency is read from the fitted curve at half-maximal effect; % is scaled to controls: 0 for no effect and ±100 for the full control effect; nearly all actives have a fitted effect of over 65% in size
#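 Rat S16 Schwann reporter line, 24 h treatment with library compounds delivered at 23 nL per well. Cell viability by CellTiter-Glo luminescence.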
# NLuc sat counter – counter-screen for PMP22 expression modulators: NanoLuc inhibition, saturating substrate; Secreted NLuc enzyme (filtered S16 cell medium), Nano-Glo luminescence; 4% of 690 active; shares compounds with PMP22 txn; Potency, µM (doses to about 57.5 µM), without a hit: at the highest dose activity change, negative = inhibition, actives largely listed as inhibitors; also: potency is read from the fitted curve at half-maximal effect; % is scaled to controls: 0 for no effect and ±100 for the full control effect
# NLuc Km ctr – inhibits NanoLuc under Km conditions, PMP22 counter-screen. shares compounds with PMP22 txn. secreted NLuc enzyme, coelenterazine luminescence, Km conditions. Potency, µM (doses to about 57.5 µM), without a hit: at the highest dose activity change, negative = inhibition, hits mostly inhibitors. 5% of 690 active; also: potency is read from the fitted curve at half-maximal effect; % is scaled to controls: 0 for no effect and ±100 for the full control effect
# FLuc ctr PMP22 – inhibits firefly luciferase, PMP22 counter-screen | 690 tested, under 10 active | Potency, µM (series often up to 57.5 µM), for inactives: at the top dose activity, negative = inhibition, most hits filed as inhibitors | purified P. pyralis FLuc, luminescence, 10 min | shares compounds with PMP22 txn; also: % of control where 0% means no effect
# Target sequence (P08659 whole entry, looked up): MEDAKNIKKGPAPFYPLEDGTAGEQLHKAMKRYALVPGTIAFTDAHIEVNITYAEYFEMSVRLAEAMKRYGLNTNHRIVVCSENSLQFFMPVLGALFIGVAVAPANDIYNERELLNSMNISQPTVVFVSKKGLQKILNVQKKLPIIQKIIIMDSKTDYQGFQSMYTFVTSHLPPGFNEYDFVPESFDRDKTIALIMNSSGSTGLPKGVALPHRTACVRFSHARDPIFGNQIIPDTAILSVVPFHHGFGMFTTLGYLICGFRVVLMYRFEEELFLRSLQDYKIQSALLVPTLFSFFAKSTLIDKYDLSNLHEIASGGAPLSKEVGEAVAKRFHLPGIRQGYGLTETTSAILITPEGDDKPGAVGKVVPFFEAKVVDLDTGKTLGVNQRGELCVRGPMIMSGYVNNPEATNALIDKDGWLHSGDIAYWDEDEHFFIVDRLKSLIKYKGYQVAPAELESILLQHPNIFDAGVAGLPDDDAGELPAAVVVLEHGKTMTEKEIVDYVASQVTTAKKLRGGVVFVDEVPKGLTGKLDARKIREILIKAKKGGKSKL
# S16 viab conf – confirmation of cytotoxicity in S16 Pmp22-F2sN Schwann cells (luciferase reporters placed in the Pmp22 gene). shares compounds with PMP22 txn. S16 Schwann cells viability, CellTiter-Glo ATP luminescence, 24 h. Potency, µM (titrated, usually from 57.5 µM), for the others: at the top dose activity change, negative = viability loss, actives largely listed as cytotoxic. 7% of 690 active; also: potency is read from the fitted curve at half-maximal effect; % is scaled to controls: 0 for no effect and ±100 for the full control effect
# PMP22 txn cnf – PMP22 transcription modulation, confirmatory; shares compounds with PMP22 txn; 22% of 690 active; Potency, µM (series often up to 57.5 µM), for the others: at the top dose activity change, negative = inhibition, hits mostly inhibitors; S16 Schwann cells Pmp22-F2sN, dual luciferase, 24 h; AID 1508646; active = clear falling dose curves in both reporters; inconclusive = both reporters move, but less clearly or upward; inactive = either reporter flat; the % is the FLuc reporter signal; also: potency is read from the fitted curve at half-maximal effect
# PMP22 prot conf – confirmation of modulators of rat PMP22 protein expression. shares compounds with PMP22 txn. S16 Schwann cells Pmp22-HiBiT, luminescence, 48 h. Potency, µM (highest dose often 27.9 µM), inactives show at the highest dose activity change, negative = inhibition, hits mostly inhibitors. 95 tested, under 10 active. AID 1508647
# Target sequence (P25094 whole entry, looked up): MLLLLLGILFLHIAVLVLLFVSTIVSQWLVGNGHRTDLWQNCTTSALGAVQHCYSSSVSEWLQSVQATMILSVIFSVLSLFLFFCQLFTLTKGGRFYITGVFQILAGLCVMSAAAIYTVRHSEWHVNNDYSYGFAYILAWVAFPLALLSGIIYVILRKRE
# Active calls of the source: *; i = inactive; ? = inconclusive; / = not tested or not shown. Compounds with a hit are over-represented: about 3% of the library has one in this group of screens. Unless noted, calls follow the shape of the dose curve; as a rule, active = well fitted curve in the direction sought with a large enough effect; inconclusive = small, poorly fitted or top-dose-only effect, or another doubt; inactive = no such curve, though single readings can be large; an effect the other way counts as inactive or inconclusive.
SMILES,SKOV3 invasion,p53null 32C tox,p53null 39C tox,pS6 MEF inh,PMP22 txn,S16 F2sN tox,NLuc sat counter,NLuc Km ctr,FLuc ctr PMP22,S16 viab conf,PMP22 txn cnf,others
COc1cccc(NC(=O)N(Cc2cn(C)c3ccccc23)C2CCCCC2)c1,-2.0%,-1.3%,?,-2.2%,10µM*,?,?,?,-2.5%,2.2%,?,
CCOc1ccc(C(=O)N2CCc3cc(OC)c(OC)cc3C2COc2ccc3c(C)cc(=O)oc3c2)cc1OCC (stereo not given),-1.9%,12.2%,-0.5%,-1.8%,13.4µM*,-2.5%,-6.6%,4.9%,4.5%,1.1%,-33.8%,
COc1ccc(/C=C\c2onc(C)c2S(=O)(=O)N2CCC(C(=O)Nc3ccc(C)c(F)c3)CC2)cc1,4.9%,6.2%,9.9%,1.4%,?,-2.2%,/,/,/,/,/,
O=c1oc2ccccc2cc1-c1cn2cc(Cc3ccc(Br)cc3)sc2n1,i,7.2%,?,-13.4%,?,-0.7%,2.7%,0.0%,-1.9%,1.1%,?,
COc1ccc(C)cc1Nc1c2c(nc3ccccc13)CCC2,0.1%,-9.9%,15.8µM*,?,11.3µM*,-14.9%,?,-18.9%,1.8%,-6.8%,?,
CN[C@@H]1[C@@H](O)[C@@H](O[C@@H]2[C@@H](O)[C@H](O[C@H]3O[C@H](CN)[C@@H](O)[C@H](O)[C@@H]3O)[C@@H](N)C[C@@H]2NC(=O)[C@@H](O)CN)OC[C@]1(C)O,0.7%,/,/,/,/,/,/,/,/,/,/,
Cc1cccc(C)c1Nc1sc(C(=O)c2ccccc2)c(N)c1S(=O)(=O)c1ccccc1,?,29.0%,-16.0%,-10.7%,6.7µM*,-1.0%,-9.9%,-1.9%,6.9%,-12.6%,?,
CCc1ccccc1-n1nnc(-c2nc(-c3ccccc3F)no2)c1C,i,?,-22.8%,0.9%,?,2.3%,/,/,/,/,/,
CCOc1ccc(-c2oc3ccc(C)cc3c(=O)c2O)cc1,-2.0%,-8.7%,-26.3%,7.6%,7.2%,-2.4%,/,/,/,/,/,
COc1ccc(-n2c(C)nnc2SCc2nc(-c3ccc(OC)c(OC)c3)no2)cc1,i,-8.1%,-7.0%,0.1%,?,-21.9%,?,?,-4.6%,-20.4%,-40.6%,
Cc1cccc(CSc2ncc(Cl)c(C(=O)Nc3nc4ccc(F)cc4s3)n2)c1,i,-8.9%,-7.7%,4.2%,?,-12.4%,/,/,/,/,/,
O=C(CCS(=O)(=O)c1cc(Br)cc2c1N(C(=O)C1CC1)CC2)N1CCN(c2cccc(C(F)(F)F)c2)CC1,-26.9%,12.6%,8.9%,-4.4%,13.4µM*,?,-3.2%,11.1%,4.9%,4.7%,-42.6%,
Cc1ccccc1Cn1c(=O)n(CC2CCC(C(=O)N3CCOCC3)CC2)c(=O)c2sccc21 (stereo not given),4.1%,6.2%,2.9%,-0.1%,11.9µM*,-8.4%,-8.3%,5.6%,1.9%,-2.2%,-24.4%,
COCCn1c(SCc2ccccc2F)nc2c([nH]c3ccccc32)c1=O,-5.3%,-4.8%,15.8%,-6.5%,10.6µM*,0.8%,-5.8%,-0.2%,6.2%,-20.9%,?,
CCOC(=O)c1ccc(NC(=O)c2nc(SCc3ccccc3F)ncc2Cl)cc1,-2.9%,-7.0%,-7.3%,-3.8%,-5.3%,9.3%,/,/,/,/,/,
CC(O)C1C(=O)N2C(C(=O)O)=C(SC3CNC(C(=O)N(C)C)C3)C(C)C12 (stereo not given),-4.4%,/,/,/,/,/,/,/,/,/,/,
CCCn1ccc2c(OCC(=O)Nc3ccccc3C(=O)OCC)cccc2c1=O,1.3%,-9.4%,-3.6%,-8.7%,14.1µM*,-0.5%,-6.5%,3.3%,-9.9%,2.5%,?,
Cc1cncc2cccc(S(=O)(=O)N3CCCN(C(=O)CN)C[C@@H]3C)c12,2.4%,/,/,/,/,/,/,/,/,/,/,
Cc1c(Cl)cccc1NC(=O)CSc1ncc2c(n1)-c1ccccc1N(C)S2(=O)=O,-3.2%,-22.7%,-18.2%,2.8%,16.8µM*,5.0%,?,?,2.4%,6.3%,-44.0%,
O=C(CCS(=O)(=O)c1ccc(Br)s1)Nc1cc(C(F)(F)F)cc(C(F)(F)F)c1,?,5.5%,?,-28.6%,20µM*,?,0.2%,-14.4%,-4.0%,?,?,
CCOC(=O)COc1ccc(C)cc1C(=O)c1ccn2nc(-c3ccc(F)cc3)cc2n1,i,/,/,-1.9%,17.9µM*,24.2%,-10.4%,?,5.8%,11.0%,?,
O=C(CCOc1ccccc1)N(Cc1cccnc1)c1nc2ccc(F)cc2s1,i,-11.6%,8.9%,-7.6%,13.4µM*,25.1µM*,?,?,-15.0%,-6.4%,-11.9%,
CCc1ccc(S(=O)(=O)N(C(=O)c2ccncc2)c2ccc3oc(C)c(C(=O)OC)c3c2)cc1,-4.0%,67.0%,94.6%,?,?,?,/,/,/,/,/,
Fc1cc(-c2cccc3ncc(-c4cnn(C5CCNCC5)c4)nc23)cc(F)c1CN1CCOCC1,-4.3%,/,/,/,/,/,/,/,/,/,/,
